Test results as given in PubChem BioAssay (NCATS).
Records with an inconclusive call do not appear. Calls of active or inactive are those of the source. Calls come from the whole dose curve; as a rule, active = well fitted inhibition curve with a large enough effect; inconclusive = small, poorly fitted or top-dose-only effect; inactive = flat fitted curve, though single readings scatter.

Assays:
Experiment in all cases: qHTS profiling for inhibitors of Plasmodium falciparum proliferation (AID 504749); note: nearly all actives have a fitted effect of over 60% in size
Settings in all cases: P. falciparum in erythrocytes, SYBR Green DNA, 72 h; series mostly up to 28.7 µM
AA1029 = system: AA1029
Outline: (§1)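 Each compound contacts P. falciparum-infected red blood cells for 72 h at 37 C; lysis buffer (Tris, EDTA, saponin, Triton X, SYBR Green I) is added and fluorescence measured next morning; values normalized to controls.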

AS120 = system: AS120
Outline: as §1

ATS189 = system: ATS189
Outline: as §1

ATS95 = system: ATS95
Outline: as §1

C2A = system: C2A
Outline: as §1

CP185 = system: CP185
Outline: as §1

CP191 = system: CP191
Outline: as §1

CP192 = system: CP192
Outline: as §1

CP194 = system: CP194
Outline: as §1

CP201 = system: CP201
Outline: as §1

CP203 = system: CP203
Outline: as §1

CP211 = system: CP211
Outline: as §1

CP215 = system: CP215
Outline: as §1

CP217 = system: CP217
Outline: as §1

CP237 = system: CP237
Outline: as §1

CP238 = system: CP238
Outline: as §1

CP247 = system: CP247
Outline: as §1

CP250 = system: CP250
Outline: as §1

CP252 = system: CP252
Outline: as §1

CP256 = system: CP256
Outline: as §1

Measured: Potency
Potency is the fitted concentration of half-maximal effect.

NCC(O)CC(=O)O (stereo not given)
inactive: AA1029 | AS120 | ATS189 | ATS95 | C2A | CP185 | CP191 | CP192 | CP194 | CP201 | CP203 | CP211 | CP215 | CP217 | CP237 | CP238 | CP247 | CP250 | CP252 | CP256

CC(C)(C)c1ccc2c(S(=O)(=O)O)c(C(C)(C)C)ccc2c1
inactive: AA1029 | AS120 | ATS189 | ATS95 | C2A | CP185 | CP191 | CP192 | CP194 | CP201 | CP203 | CP211 | CP215 | CP217 | CP237 | CP238 | CP247 | CP250 | CP252 | CP256

CC(C)(Oc1ccc(C2CCCc3ccccc32)cc1)C(=O)O (stereo not given)
inactive: AA1029 | AS120 | ATS189 | ATS95 | C2A | CP185 | CP191 | CP192 | CP194 | CP201 | CP203 | CP211 | CP215 | CP217 | CP237 | CP238 | CP247 | CP250 | CP252 | CP256

O=C(O)COc1ccc(CCNS(=O)(=O)c2ccccc2)s1
inactive: AA1029 | AS120 | ATS189 | ATS95 | C2A | CP185 | CP191 | CP192 | CP194 | CP201 | CP203 | CP211 | CP215 | CP217 | CP237 | CP238 | CP247 | CP250 | CP252 | CP256

CN(C)C=Nc1c(I)cc(I)c(CCC(=O)O)c1I
inactive: AA1029 | AS120 | ATS189 | ATS95 | C2A | CP185 | CP191 | CP192 | CP194 | CP201 | CP203 | CP211 | CP215 | CP217 | CP237 | CP238 | CP247 | CP250 | CP252 | CP256

CCOc1ccc(NC(=S)Nc2ccc(OCC)cc2)cc1
inactive: AA1029 | AS120 | ATS189 | ATS95 | C2A | CP185 | CP191 | CP192 | CP194 | CP201 | CP203 | CP211 | CP215 | CP217 | CP237 | CP238 | CP247 | CP250 | CP252 | CP256

FCOC(C(F)(F)F)C(F)(F)F
inactive: AA1029 | AS120 | ATS189 | ATS95 | C2A | CP185 | CP191 | CP192 | CP194 | CP201 | CP203 | CP211 | CP215 | CP217 | CP237 | CP238 | CP247 | CP250 | CP252 | CP256

CC1=C(/C=C/C(C)=C/C=C/C(C)=C/C(=O)Oc2c(C)c(C)c3c(c2C)CC[C@@](C)(CCC[C@H](C)CCC[C@H](C)CCCC(C)C)O3)C(C)(C)CCC1
inactive: AA1029 | AS120 | ATS189 | ATS95 | C2A | CP185 | CP191 | CP192 | CP194 | CP201 | CP203 | CP211 | CP215 | CP217 | CP237 | CP238 | CP247 | CP250 | CP252 | CP256

CC1=CC(=C(c2ccc(N)cc2)c2ccc(N)cc2)C=CC1=N
active: AA1029 2.24 µM | AS120 2.24 µM | ATS189 2.82 µM | ATS95 2.82 µM | C2A 0.631 µM | CP185 3.98 µM | CP191 1.78 µM | CP192 4.26 µM | CP194 3.79 µM | CP201 5.36 µM | CP203 4.26 µM | CP211 4.26 µM | CP215 4.78 µM | CP217 3.55 µM | CP237 3.16 µM | CP238 3.55 µM | CP247 1.12 µM | CP250 1 µM | CP252 3.16 µM | CP256 2.24 µM

ClC(Cl)Cl
inactive: AA1029 | AS120 | ATS189 | ATS95 | C2A | CP185 | CP191 | CP192 | CP194 | CP201 | CP203 | CP211 | CP215 | CP217 | CP237 | CP238 | CP247 | CP250 | CP252 | CP256

COC(=O)C(CN)c1c[nH]c2ccc(OC)cc12 (stereo not given)
inactive: AA1029 | AS120 | ATS189 | ATS95 | C2A | CP185 | CP191 | CP192 | CP194 | CP201 | CP203 | CP211 | CP215 | CP217 | CP237 | CP238 | CP247 | CP250 | CP252 | CP256

F[Si-2](F)(F)(F)(F)F
inactive: AA1029 | AS120 | ATS189 | ATS95 | C2A | CP185 | CP191 | CP192 | CP194 | CP201 | CP203 | CP211 | CP215 | CP217 | CP237 | CP238 | CP247 | CP250 | CP252 | CP256

CC(C)[C@@H](N)C(=O)O
inactive: AA1029 | AS120 | ATS189 | ATS95 | C2A | CP185 | CP191 | CP192 | CP194 | CP201 | CP203 | CP211 | CP215 | CP217 | CP237 | CP238 | CP247 | CP250 | CP252 | CP256

FC(F)OC(Cl)C(F)(F)F (stereo not given)
inactive: AA1029 | AS120 | ATS189 | ATS95 | C2A | CP185 | CP191 | CP192 | CP194 | CP201 | CP203 | CP211 | CP215 | CP217 | CP237 | CP238 | CP247 | CP250 | CP252 | CP256

CCCCC/C=C\C/C=C\C/C=C\CCCCC(=O)O
inactive: AA1029 | AS120 | ATS189 | ATS95 | C2A | CP185 | CP191 | CP192 | CP194 | CP201 | CP203 | CP211 | CP215 | CP217 | CP237 | CP238 | CP247 | CP250 | CP252 | CP256

OCC(O)CO
inactive: AA1029 | AS120 | ATS189 | ATS95 | C2A | CP185 | CP191 | CP192 | CP194 | CP201 | CP203 | CP211 | CP215 | CP217 | CP237 | CP238 | CP247 | CP250 | CP252 | CP256

O=C(O)Cc1nn(Cc2ccc(Br)cc2F)c(=O)c2ccccc12
inactive: AA1029 | AS120 | ATS189 | ATS95 | C2A | CP185 | CP191 | CP192 | CP194 | CP201 | CP203 | CP211 | CP215 | CP217 | CP237 | CP238 | CP247 | CP250 | CP252 | CP256

FC(F)(F)COCC(F)(F)F
inactive: AA1029 | AS120 | ATS189 | ATS95 | C2A | CP185 | CP191 | CP192 | CP194 | CP201 | CP203 | CP211 | CP215 | CP217 | CP237 | CP238 | CP247 | CP250 | CP252 | CP256

C[C@H](O)CN(C)C
inactive: AA1029 | AS120 | ATS189 | ATS95 | C2A | CP185 | CP191 | CP192 | CP194 | CP201 | CP203 | CP211 | CP215 | CP217 | CP237 | CP238 | CP247 | CP250 | CP252 | CP256

CCc1ccc(S(=O)(=O)O)cc1
inactive: AA1029 | AS120 | ATS189 | ATS95 | C2A | CP185 | CP191 | CP192 | CP194 | CP201 | CP203 | CP211 | CP215 | CP217 | CP237 | CP238 | CP247 | CP250 | CP252 | CP256

CC(C)Cc1ccc([C@@H](C)C(=O)NS(C)(=O)=O)cc1
inactive: AA1029 | AS120 | ATS189 | ATS95 | C2A | CP185 | CP191 | CP192 | CP194 | CP201 | CP203 | CP211 | CP215 | CP217 | CP237 | CP238 | CP247 | CP250 | CP252 | CP256

CCCc1ccc(C(=O)O)cc1
inactive: AA1029 | AS120 | ATS189 | ATS95 | C2A | CP185 | CP191 | CP192 | CP194 | CP201 | CP203 | CP211 | CP215 | CP217 | CP237 | CP238 | CP247 | CP250 | CP252 | CP256

C=C(C)C1CC=C(C)CC1 (stereo not given)
inactive: AA1029 | AS120 | ATS189 | ATS95 | C2A | CP185 | CP191 | CP192 | CP194 | CP201 | CP203 | CP211 | CP215 | CP217 | CP237 | CP238 | CP247 | CP250 | CP252 | CP256

OCC1(CO)COC(C(Cl)(Cl)Cl)OC1
inactive: AA1029 | AS120 | ATS189 | ATS95 | C2A | CP185 | CP191 | CP192 | CP194 | CP201 | CP203 | CP211 | CP215 | CP217 | CP237 | CP238 | CP247 | CP250 | CP252 | CP256

CCOc1ccc(S(=O)(=O)O)c2cccnc12
inactive: AA1029 | AS120 | ATS189 | ATS95 | C2A | CP185 | CP191 | CP192 | CP194 | CP201 | CP203 | CP211 | CP215 | CP217 | CP237 | CP238 | CP247 | CP250 | CP252 | CP256

OC[C@H]1O[C@@H]2O[C@H]3[C@H](O)[C@@H](O)[C@@H](O[C@H]4[C@H](O)[C@@H](O)[C@@H](O[C@H]5[C@H](O)[C@@H](O)[C@@H](O[C@H]6[C@H](O)[C@@H](O)[C@@H](O[C@H]7[C@H](O)[C@@H](O)[C@@H](O[C@H]1[C@H](O)[C@H]2O)O[C@@H]7CO)O[C@@H]6CO)O[C@@H]5CO)O[C@@H]4CO)O[C@@H]3CO
inactive: AA1029 | AS120 | ATS189 | ATS95 | C2A | CP185 | CP191 | CP192 | CP194 | CP201 | CP203 | CP211 | CP215 | CP217 | CP237 | CP238 | CP247 | CP250 | CP252 | CP256
